Measured values: the supplement of paper PMC3342239
Where a name gives a salt, the structure may show the parent alone.

Each compound was assayed on Saccharomyces cerevisiae (assay: fraction of cells in G1 phase (DNA content, flow cytometry); higher = more cells with unreplicated DNA (G1 delay)). Settings: temperature: 30 C; YPD; JTY2953 pdr5 snq2 (sensitized); drug added to: cultures diluted from stationary phase; 6-7 h.
Procedure, shortened: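 For the G1 fraction, the Dean-Jett-Fox G1 peak area was divided by the sum of the G1 and G2/M areas. S. cerevisiae in YPD at 30°C received library drugs and was fixed 6–7 h later for sensitized JTY2953 (diluted 1∶200 from overnight, final 20 µg/ml), 6 h later for dividing JTY2953, or 4.33 h later for BY4741. Fixed cells were stained with SYTOX Green and 10,000 events recorded by flow cytometry.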

Structure (SMILES)	fraction of cells in G1 phase
Cc1c(C)c2c(c(C)c1O)CCC(C)(COc1ccc(CC3SC(=O)NC3=O)cc1)O2 (stereo unspecified) [Troglitazone] (45.2949 µM)	0.591
O=P(O)(O)C(O)(Cc1cccnc1)P(=O)(O)O [Risedronic acid] (70.6425 µM)	0.463
C=CC[N+]1([C@H]2C[C@H]3[C@@H]4CC[C@H]5C[C@H](O)[C@@H](N6CCOCC6)C[C@]5(C)[C@H]4CC[C@]3(C)[C@H]2OC(C)=O)CCCC1 [Rocuronium bromide] (37.7508 µM)	0.479
C[C@]12CC[C@@H]3c4ccc(O)cc4CC[C@H]3[C@@H]1CC[C@@H]2O [Estradiol] (73.4239 µM)	0.58
COc1cc(CNC(=O)CCCC/C=C/C(C)C)ccc1O [Capsaicin] (65.4834 µM)	0.556
CCC1=C(C)CN(C(=O)NCCc2ccc(S(=O)(=O)NC(=O)N[C@H]3CC[C@H](C)CC3)cc2)C1=O [Glimepiride] (40.7642 µM)	0.481
CC(=O)O[C@@]12CO[C@@H]1C[C@H](O)[C@@]1(C)C(=O)[C@H](O)C3=C(C)[C@@H](OC(=O)[C@H](O)[C@@H](NC(=O)OC(C)(C)C)c4ccccc4)C[C@@](O)([C@@H](OC(=O)c4ccccc4)[C@H]21)C3(C)C [Docetaxil] (24.7555 µM)	0.507
CC[C@H]1OC(=O)[C@H](C)[C@@H](O[C@H]2C[C@@](C)(OC)[C@@H](O)[C@H](C)O2)[C@H](C)[C@@H](O[C@@H]2O[C@H](C)C[C@H](N(C)C)[C@H]2O)[C@](C)(OC)C[C@@H](C)C(=O)[C@H](C)[C@@H](O)[C@]1(C)O [Clarithromycin] (26.7389 µM)	0.489
CC(C)(Oc1ccc(CCNC(=O)c2ccc(Cl)cc2)cc1)C(=O)O [Bezafibrate] (55.2748 µM)	0.517
CC1CNc2c(cccc2S(=O)(=O)N[C@@H](CCCNC(=N)N)C(=O)N2CC[C@@H](C)C[C@@H]2C(=O)O)C1 (stereo partly specified) [Argatroban] (39.3202 µM)	0.487
CCN(CC)CCCC(C)Nc1ccnc2cc(Cl)ccc12 (stereo unspecified) [Chloroquine phosphate] (62.5232 µM)	0.469
CC(CCc1ccc(O)cc1)NCCc1ccc(O)c(O)c1 (stereo unspecified) [Dobutamine HCl] (66.3594 µM)	0.528
CS(=O)(=O)Nc1ccc([N+](=O)[O-])cc1Oc1ccccc1 [Nimesulide] (64.8687 µM)	0.58
O=C(O)Cc1sc(-c2ccccc2)nc1-c1ccc(Cl)cc1 [Fentiazac] (60.6414 µM)	0.533
CCCOc1ccccc1-c1nc2[nH]nnc2c(=O)[nH]1 [Zaprinast] (73.7243 µM)	0.482
Cc1[nH]c(=O)c(C#N)cc1-c1ccncc1 [Milrinone] (94.6857 µM)	0.482
Cc1cc2c(OCC(CNC(C)(C)C)OC(=O)c3ccccc3)cccc2[nH]1 (stereo unspecified) [Bopindolol malonate] (52.5636 µM)	0.517
Oc1ncnc2[nH]ncc12 [Allopurinol] (146.936 µM)	0.483
CN1CCCN=C1/C=C/c1cccs1 [Pyrantel pamoate] (33.6309 µM)	0.464
CCOC(=O)c1ncn2c1CN(C)C(=O)c1cc(F)ccc1-2 [Flumazenil] (65.9423 µM)	0.507
Cc1ncc([N+](=O)[O-])n1CCO [Metronidazole] (116.852 µM)	0.422
CCOC(=O)C(C)(C)Oc1ccc(Cl)cc1 [Clofibrate] (82.4047 µM)	0.552
CC(C)C[C@H](NC(=O)[C@H](Cc1ccccc1)NC(=O)c1cnccn1)B(O)O [Bortezomib] (52.0499 µM)	0.4
CCN(Cc1ccncc1)C(=O)C(CO)c1ccccc1 (stereo unspecified) [Tropicamide] (70.3331 µM)	0.521
NC(CO)C(=O)NNCc1ccc(O)c(O)c1O (stereo unspecified) [Benserazide HCl] (77.7459 µM)	0.514
CCN1CCC[C@H]1CNC(=O)c1c(OC)ccc(Br)c1OC [Remoxipride] (53.8681 µM)	0.525
